# Laboratory results from PubChem BioAssay (NCATS).
# Values joined by “and” are separate entries in the source; they are usually repeats but may differ in a detail not shown here. Equal entries are not always repeated. Inconclusive results are not listed. Unmarked numbers belong to inactive results. Active and inactive are the calls of the source. Calls follow the shape of the dose curve; as a rule, active = well fitted curve in the direction sought with a large enough effect; inconclusive = small, poorly fitted or top-dose-only effect, or another doubt; inactive = no such curve, though single readings can be large; an effect the other way counts as inactive or inconclusive.
# Assays:
# [1] = Viability qHTS for spleen associated tyrosine kinase inhibitor (SYKi) drug resistant MV4-11 cells (AID 1963824); also: nearly all actives have a fitted effect of over 35% in size
# How it was run: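 CellTiter-Glo luminescence, read 10 min after reagent addition, reports viability after a 72 hr compound exposure. Cells are an MV4-11 line made resistant to SYK inhibition, seeded at 500 per well onto compound-containing plates.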
# [2] = Quantitative highthroughput screen to assess conditional lethalithy of NOMO1 cells grown in RPMI1640 with untreated serum (RPMI+s) (AID 1963876); also: nearly all actives have a fitted effect of over 35% in size;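 as to Viability: 100% = DMSO wells and 0% = empty wells without cells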
# How it was run: (§1)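 Each medium arm—HPLM with 10% dialyzed FBS, or RPMI1640 with 5 mM glucose and 10% untreated or dialyzed FBS—was screened against an 11-point, 3-fold compound titration for 48 h at 37 °C, with CellTiter-Glo luminescence as endpoint.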
# [3] = Quantitative highthroughput screen to assess conditional lethalithy of NOMO1 cells grown in RPMI1640 with dialyzed fetal bovine serum (RPMI+ds) (AID 1963877); also: nearly all actives have a fitted effect of over 30% in size;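 as to Viability: series mostly up to about 46 µM; 100% = DMSO control wells and 0% = empty wells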
# How it was run: as §1
# [4] = Quantitative highthroughput screen to assess conditional lethalithy of NOMO1 cells grown in Human Plasma-Like Medium with dialyzed fetal bovine serum (HPLM+ds) (AID 1963878); also: nearly all actives have a fitted effect of over 35% in size;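 as to Viability: 100% = DMSO wells and 0% = empty wells on each plate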
# How it was run: as §1
# [5] = Quantitative highthroughput screen to assess conditional lethalithy of P12 Ichikawa cells grown in Human Plasma-Like Medium with dialyzed fetal bovine serum (HPLM+ds) (AID 1963879); details: Potency: viability; also: nearly all actives have a fitted effect of over 35% in size; as to Viability: series mostly up to about 46 µM
# How it was run: as §1
# [6] = Quantitative highthroughput screen to assess conditional lethalithy of P12 Ichikawa cells grown in RPMI1640 with dialyzed fetal bovine serum (RPMI+ds) (AID 1963880); details: Potency: P12-Ichikawa viability; also: nearly all actives have a fitted effect of over 35% in size;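 as to Viability: 100% = DMSO wells and 0% = empty wells on each plate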
# How it was run: as §1
# [7] = Quantitative highthroughput screen to assess conditional lethalithy of P12 Ichikawa cells grown in RPMI1640 with untreated serum (RPMI+s) (AID 1963881); details: Potency: viability; also: nearly all actives have a fitted effect of over 35% in size;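 as to Viability: series mostly up to about 46 µM; 100% = DMSO wells and 0% = empty wells without cells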
# How it was run: as §1
# [8] = Quantitative highthroughput screen to assess conditional lethalithy of SEM cells grown in Human Plasma-Like Medium with dialyzed fetal bovine serum (HPLM+ds) (AID 1963882); also: nearly all actives have a fitted effect of over 35% in size; as to Viability: series mostly up to about 46 µM
# How it was run: as §1
# [9] = Quantitative highthroughput screen to assess conditional lethalithy of SEM cells grown in RPMI1640 with unreated serum (RPMI+s) (AID 1963883); also: nearly all actives have a fitted effect of over 35% in size;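 as to Viability: 100% = DMSO wells and 0% = empty wells without cells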
# How it was run: as §1
# [10] = Quantitative highthroughput screen to assess conditional lethalithy of SEM cells grown in RPMI1640 with dialyzed fetal bovine serum (RPMI+ds) (AID 1963884); also: nearly all actives have a fitted effect of over 35% in size;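 as to Viability: series mostly up to about 46 µM; 100% = DMSO control wells and 0% = empty wells without cells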
# How it was run: as §1
# [11] = Cellular viability qHTS for adrenocortical cancer (ACC) cell line SW-13 (AID 1963989); details: SW-13 ACC cells viability, CellTiter-Glo, 48 h; activity (max response): active compounds read low; also: nearly all actives have a fitted effect of over 65% in size;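 as to activity (max response): cells grown in serum-free medium with ITS supplement; % is scaled to controls: 0 for no effect and ±100 for the full control effect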
# How it was run: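 Here, serum-free SW-13 cultures were dosed up to 46 uM. Following 48 h, ATP-dependent luminescence (CellTiter-Glo) reported viable cells, and logistic modeling produced IC50 values.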
# [12] = Cellular viability qHTS for adrenocortical cancer (ACC) cell line NCI-H295R (AID 1963990); also: nearly all actives have a fitted effect of over 60% in size
# How it was run: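 Viability of NCI-H295R after 48 h of treatment (final up to 46 uM) measured through cellular ATP luminescence.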
# Potency is read from the fitted curve at half-maximal effect.
compound,measurement,setting,value
O=C1OC(c2ccc(O)cc2)(c2ccc(O)cc2)c2ccccc21,Potency,[1],18.8 µM (active)
CCOc1ccc(-n2c(C(C)N(Cc3cccnc3)C(=O)Cc3ccc(F)c(C(F)(F)F)c3)nc3ncccc3c2=O)cc1 (stereo unspecified),Potency,[1],16.4 µM (active)
COc1cc(C2Oc3c(OC)cc(CCCO)cc3C2CO)ccc1O[C@H]1O[C@H](C)[C@@H](O)[C@H](O)[C@@H]1O (stereo partly specified),Potency,[1],inactive
CC(C)c1ccc(NC(=O)C(c2ccccc2)N(C)C(=O)Cc2c[nH]c3ccccc23)cc1 (stereo unspecified),Potency,[1],18.4 µM (active)
O=C(O)c1cccc(CN2C(=O)/C(=C(\c3ccccc3)c3ccc(Cl)cc3)c3ccccc32)c1,Potency,[1],20.6 µM (active)
COc1cc(/C=C2\CC[C@H]3COC[C@@H](c4cc(F)c(F)c(F)c4)N3C2=O)ccc1-n1cnc(C)c1,Potency,[1],13 µM (active)
CCCSc1nc(N[C@@H]2C[C@H]2c2ccc(F)c(F)c2)c2nnn([C@@H]3C[C@H](OCCO)[C@@H](O)[C@H]3O)c2n1,Potency,[1],23.1 µM (active)
Cc1ccnc(NC(=O)C(C)c2cccc(C(=O)c3ccccc3)c2)c1 (stereo unspecified),Potency,[1],23.1 µM (active)
COc1ccc(C[C@H](N)C(=O)N[C@H]2[C@@H](O)[C@H](n3cnc4c(N(C)C)ncnc43)O[C@@H]2CO)cc1,Potency,[1],0.184 µM (active)
COc1cc2c(cc1OC)CC(=O)N(CCCNC[C@H]1Cc3cc(OC)c(OC)cc31)CC2,Potency,[1],16.4 µM (active)
O=C(c1ccccc1)c1c(O)cc(O)cc1O[C@@H]1O[C@H](CO)[C@@H](O)[C@H](O)[C@H]1O,Potency,[1],inactive
Cc1ccc2c(Nc3ccc(Cl)cc3)nccc2c1Nc1ncccc1-c1ncnc2nc[nH]c12,Potency,[1],2.31 µM (active)
Cc1ccc(NS(=O)(=O)c2cccc(C#N)c2)c2[nH]cc(C#N)c12,Potency,[1],0.235 µM (active)
CNC(=O)c1ccc(-c2cnc3cnc(C(=O)N(C)c4ccc(Cl)cc4)cn23)cc1,Potency,[1],18.4 µM (active)
CC(=O)OC1CC2C(C)(C)C(=O)C=CC2(C)C2CC(=O)C3=C(CCC3C3=CC(O)OC3=O)C12C (stereo unspecified),Potency,[1],11.2 µM (active)
Cn1c(=O)c(F)c(Nc2ccc(I)cc2F)c2c(=O)n(CC(O)CO)cnc21 (stereo unspecified),Potency,[1],0.0259 µM (active)
Cc1noc(-c2ccc(-c3ccc(C4(C(=O)O)CC4)cc3)cc2)c1NC(=O)O[C@H](C)c1ccccc1,Potency,[1],11.8 µM (active)
C=C1CCC2C(C)(C(=O)O)CCCC2(C)C1CC/C(C)=C\CO (stereo unspecified),Potency,[1],inactive
N#CC(CCCN1CCC(O)(c2ccc(Cl)cc2)CC1)(c1ccccc1)c1ccccc1,Potency,[1],5.8 µM (active)
OC(CC1c2ccccc2-c2cncn21)C1CCCCC1 (stereo unspecified),Potency,[1],20.6 µM (active)
C[C@@H](Oc1cc(-n2cnc3ccc(OC4CCN(C)CC4)cc32)sc1C(N)=O)c1ccccc1Cl,Potency,[1],0.013 µM (active)
NC(=O)c1csc(C2OC(CO)C(O)C2O)n1 (stereo unspecified),Potency,[1],8.2 µM (active)
CC(C)=CCC/C(C)=C/CC/C(C)=C/CC[C@]1(C)CCc2cc(O)cc(C)c2O1,Potency,[1],inactive
OC[C@@]1(O)CO[C@@H](OC[C@H]2O[C@@H](Oc3ccccc3)[C@H](O)[C@@H](O)[C@@H]2O)[C@@H]1O,Potency,[1],inactive
COc1ccc(C2(O)CCC(N3CC[C@@H](NC(=O)CNC(=O)c4cccc(C(F)(F)F)c4)C3)CC2)cn1 (stereo partly specified),Potency,[1],inactive
Nc1ncnc2c1nc(N)n2[C@@H]1O[C@H](CO)[C@@H](O)[C@H]1O,Potency,[1],0.517 µM (active)
C=Cc1c(C)c2cc3nc(cc4[nH]c(cc5nc(cc1[nH]2)C(C)=C5CCC(=O)O)c(CCC(=O)OC)c4C)[C@@]1(C)C3=CC=C(C(=O)OC)[C@H]1C(=O)OC,Potency,[1],7.42 µM (active)
same,Potency,[2],14.8 µM (active)
same,Potency,[3],13.2 µM (active)
same,Potency,[4],14.8 µM (active)
same,Potency,[5],inactive
same,Potency,[6],inactive
same,Potency,[7],14.8 µM (active)
same,Potency,[8],inactive
same,Potency,[9],inactive
same,Potency,[10],inactive
COc1cccc2nc(-c3cccs3)nc(NN3C(=O)C=C(C)C3=O)c12,Potency,[1],0.148 µM (active)
same,Potency,[2],1.48 µM (active)
same,Potency,[3],1.32 µM (active)
same,Potency,[4],0.469 µM (active)
same,Potency,[5],2.09 µM (active)
same,Potency,[6],2.96 µM (active)
same,Potency,[7],2.64 µM (active)
same,Potency,[8],0.418 µM (active)
same,Potency,[9],0.935 µM (active)
same,Potency,[10],1.32 µM (active)
same,Potency,[11],11.2 µM (active)
same,Potency,[12],2.82 µM (active)
C=C1C(=C/C=C2\CCC[C@]3(C)[C@@H]([C@H](C)/C=C/[C@@H](O)C4CC4)CC[C@@H]23)C[C@@H](O)C[C@@H]1O,Potency,[1],0.188 µM (active)
CC1=C(C(=O)O)N2C(=O)[C@@H](NC(=O)[C@H](N)C3=CCC=CC3)[C@H]2SC1,Potency,[1],inactive
same,Potency,[2],inactive
same,Potency,[3],inactive
same,Potency,[4],inactive
same,Potency,[5],inactive
same,Potency,[6],inactive
same,Potency,[7],inactive
same,Potency,[8],inactive
same,Potency,[9],inactive
same,Potency,[10],inactive
same,activity (max response),[11],-13.1%
same,Potency,[12],inactive
C[C@@H]1O[C@@H](O[C@H]2[C@H](O[C@H]3CC[C@@]4(C)C(CC[C@]5(C)C4C=C[C@]46OC[C@@]7(CCC(C)(C)C[C@H]74)[C@@H](O)C[C@]65C)[C@]3(C)CO)O[C@H](CO)[C@@H](O)[C@@H]2O[C@@H]2O[C@H](CO)[C@@H](O[C@@H]3O[C@@H](C)[C@H](O)[C@@H](O)[C@H]3O)[C@H](O)[C@H]2O)[C@H](O)[C@H](O)[C@H]1O (stereo partly specified),Potency,[1],4.37 µM (active)
CC1(C)CC[C@]2(C(=O)O[C@@H]3O[C@H](CO)[C@@H](O)[C@H](O)[C@H]3O)CC[C@]3(C)C(=CCC4[C@@]5(C)C[C@@H](O)[C@H](O)[C@](C)(C(=O)O)C5CC[C@]43C)C2C1O (stereo partly specified),Potency,[1],inactive
CC1(C)CC(=O)C2=C(C1)NC(=S)NC2c1cccc(O)c1 (stereo unspecified),Potency,[1],0.58 µM (active)
COC1CC(OC2CCC3(C)C(=CCC4C3CCC3(C)C(C(C)O)CCC43O)C2)OC(C)C1OC1OC(C)C(OC2OC(COC3OC(COC4OC(CO)C(O)C(O)C4O)C(O)C(O)C3O)C(O)C(O)C2O)C(OC)C1O (stereo unspecified),"viability, % of control",[1],97.1% [at 9.25 µM]
O=C(O)c1nc(=O)[nH]c(=O)[nH]1,Potency,[1],inactive
same,Potency,[2],inactive
same,Potency,[3],inactive
same,Potency,[4],inactive
same,Potency,[5],inactive
same,Potency,[6],inactive
same,Potency,[7],inactive
same,Potency,[8],inactive
same,Potency,[9],inactive
same,Potency,[10],inactive
same,activity (max response),[11],-18%
C=C[C@@H]1[C@H](O[C@@H]2O[C@H](CO)[C@@H](O)[C@H](O)[C@H]2O)OC=C(C(=O)O)[C@H]1CCOC(=O)/C=C/c1ccc(O)c(O)c1,Potency,[1],inactive
C[C@@H]1O[C@@H](O[C@H]2[C@H](O[C@H]3CC[C@@]4(C)C(CC[C@]5(C)C4CC=C4[C@@H]6CC(C)(C)CC[C@]6(C(=O)O)CC[C@]45C)[C@]3(C)CO)OC[C@H](O)[C@@H]2O)[C@H](O)[C@H](O[C@@H]2OC[C@@H](O)[C@H](O)[C@H]2O)[C@H]1O (stereo partly specified),Potency,[1],4.91 µM (active)
Nc1nc(N)c2nc(CNc3ccc(C(=O)NC(CCC(=O)O)C(=O)O)cc3)cnc2n1 (stereo unspecified),Potency,[1],0.0148 µM (active)
same,Potency,[2],inactive
CC(C)Oc1ccc2c(=O)c(-c3ccccc3)coc2c1,Potency,[1],10.6 µM (active)
same,Potency,[2],inactive
same,Potency,[3],inactive
same,Potency,[4],inactive
same,Potency,[5],inactive
same,Potency,[6],inactive
same,Potency,[7],inactive
same,Potency,[8],inactive
same,Potency,[9],inactive
same,activity (max response),[11],-5.36% and 3.78%
same,Potency,[12],inactive
